From PubChem BioAssay (NCATS)
Inconclusive results are not listed. Where a call stands in place of a potency, no number is given. Calls of active or inactive are those of the source. Unless noted, the call rests on the fitted dose curve.

Key:
[1] = qHTS for Inhibitors of the Functional Ribonucleoprotein Complex (vRNP) of Lassa (LASV) Arenavirus: LASV Primary Screen - GLuc reporter signal (AID 1347082; calls by dose curve; tested in HEK293 reporter line; further: nearly all actives have a fitted effect of over 60% in size)
[2] = qHTS for Inhibitors of the Functional Ribonucleoprotein Complex (vRNP) of Lymphocytic Choriomeningitis Arenaviruses (LCMV): Viability assay - alamar blue signal for LCMV Primary Screen (AID 1347085; calls by dose curve; tested in HEK293 reporter line; further: nearly all actives have a fitted effect of over 80% in size)
[3] = target: Nucleoprotein (Lymphocytic choriomeningitis virus (strain Armstrong)) (UniProt P09992); assay: qHTS for Inhibitors of the Functional Ribonucleoprotein Complex (vRNP) of Lymphocytic Choriomeningitis Arenaviruses (LCMV): LCMV Primary Screen - GLuc reporter signal (AID 1347086); further: nearly all actives have a fitted effect of over 70% in size
[4] = qHTS for Inhibitors of the Functional Ribonucleoprotein Complex (vRNP) of Lassa (LASV) Arenavirus: Viability assay - alamar blue signal for LASV Primary Screen (AID 1347083; calls by dose curve; tested in HEK293 reporter line; further: nearly all actives have a fitted effect of over 80% in size)
Potency means the concentration at half of the fitted maximal effect.

Nucleoprotein (Lymphocytic choriomeningitis virus (strain Armstrong)), sequence (P09992 whole entry, looked up): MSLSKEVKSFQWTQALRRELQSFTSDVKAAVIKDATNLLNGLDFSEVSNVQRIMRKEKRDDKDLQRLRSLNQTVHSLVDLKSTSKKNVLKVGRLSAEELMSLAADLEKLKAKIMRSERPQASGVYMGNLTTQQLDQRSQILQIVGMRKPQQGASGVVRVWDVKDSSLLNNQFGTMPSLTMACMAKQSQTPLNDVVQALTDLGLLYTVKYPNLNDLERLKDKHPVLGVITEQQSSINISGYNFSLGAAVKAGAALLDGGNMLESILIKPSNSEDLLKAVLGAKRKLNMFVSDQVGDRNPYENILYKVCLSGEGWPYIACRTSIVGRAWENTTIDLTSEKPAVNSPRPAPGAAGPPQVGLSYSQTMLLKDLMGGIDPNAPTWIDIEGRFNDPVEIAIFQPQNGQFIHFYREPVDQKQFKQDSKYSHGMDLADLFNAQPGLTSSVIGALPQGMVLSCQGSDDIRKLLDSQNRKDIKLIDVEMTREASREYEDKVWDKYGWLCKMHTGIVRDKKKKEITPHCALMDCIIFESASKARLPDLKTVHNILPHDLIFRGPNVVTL

Cc1cc(O)c2ccccc2c1O
Potency [1]: inactive | Potency [2]: inactive | Potency [3]: inactive

O=C(O)Cc1ccc(-c2ccccc2)cc1
Potency [1]: inactive | Potency [4]: inactive | Potency [3]: inactive

N#C[C@H]1C[C@H]2C[C@@H]2N1C(=O)[C@@H](N)C12CC3CC(CC(O)(C3)C1)C2
Potency [1]: inactive | Potency [4]: inactive | Potency [3]: inactive

CN(C)C(=O)COC(=O)Cc1ccc(OC(=O)c2ccc(N=C(N)N)cc2)cc1
Potency [1]: inactive | Potency [3]: inactive

COc1cc(C)nc(-n2nc(C)cc2OC)n1
Potency [1]: inactive | Potency [4]: inactive | Potency [3]: inactive

COc1cc(C(=O)NS(=O)(=O)c2ccccc2C)ccc1Cc1cn(C)c2ccc(NC(=O)OC3CCCC3)cc12
Potency [1]: inactive | Potency [4]: inactive | Potency [3]: inactive

CN(C)c1ccc2nc3ccc(=[N+](C)C)cc-3sc2c1
Potency [1]: 9.68 µM (active) | Potency [2]: 24.3 µM (active) | Potency [3]: 6.85 µM (active)

Nc1cc(C(Cl)=C(Cl)Cl)c(S(N)(=O)=O)cc1S(N)(=O)=O
Potency [1]: inactive | Potency [4]: inactive | Potency [3]: inactive

O=C1CN(/N=C/c2ccc([N+](=O)[O-])o2)C(=O)N1
Potency [1]: inactive | Potency [4]: inactive | Potency [3]: inactive

O=C(Nc1cccc2c(=O)cc(-c3nn[nH]n3)oc12)c1ccc(OCCCCc2ccccc2)cc1
Potency [4]: 30.6 µM (active)

CC(=O)OC[C@H]1O[C@@H](n2ncc(=O)[nH]c2=O)[C@H](OC(C)=O)[C@@H]1OC(C)=O
Potency [2]: inactive | Potency [3]: inactive

Nc1nc(Cl)nc2c1ncn2[C@H]1C[C@H](O)[C@@H](CO)O1
Potency [1]: inactive | Potency [2]: 8.63 µM (active)

COc1cc(NS(C)(=O)=O)ccc1Nc1c2ccccc2nc2ccccc12
Potency [4]: 2.51 µM (active) | Potency [3]: 5.62 µM (active)

Cc1ccccc1C(=O)Nc1ccc(C(=O)N2CCCC(N(C)C)c3ccccc32)cc1 (centres undefined)
Potency [1]: inactive | Potency [3]: inactive

COc1cc2nc(Cl)nc(N)c2cc1OC
Potency [1]: inactive | Potency [2]: inactive

Nc1ccc(C(=O)Nc2ccccc2N)cc1
Potency [1]: inactive | Potency [3]: inactive
